Test results taken from PubChem BioAssay AID652042 (Broad Institute, 2013).
Screen size: about 1,100 compounds; about 350 (32%) were called active. How the calls were made is not given here. These entries were drawn from the full list. Results with a measured potency or affinity are listed apart.

Test: viability loss in CEM21 cells – cell-based, CellTiter-Glo luminescence, cherry-picked, cytotoxicity control for viral fusion inhibitor project, dose response (AID 652042)
Conditions: CellTiter-Glo ATP luminescence, 24 h; series mostly up to 35 µM

| SMILES | activity change, negative = cytotoxicity |
| --- | --- |
| CCOC(=O)CN1CCCc2nc(C)c(C)cc21 | inactive |
| Cn1c(SCc2nc(-c3ccc(Cl)cc3)no2)nnc1-c1cccs1 | inactive |
| CCNc1ncnc2c1cnn2C1CCCO1 (centres undefined) | inactive |
| COc1cc(OC)cc(C(=O)N[C@H](C(=O)NCCc2c[nH]c3ccccc23)C(C)C)c1 | inactive |
| COc1cc(CNCc2ccc(OC)c3ccccc23)cc(OC)c1OC | inactive |
| N#Cc1c(NCc2ccccc2)ccnc1NCc1cccnc1 | inactive |
| Cc1nc2ccccc2nc(C)c1=NOCc1cccc(Cl)c1 | inactive |
| COc1ccc(-c2nn(C)c(=O)c3ccccc23)cc1NC(=O)Cn1nc(C)c2ccccc2c1=O | inactive |
| Cc1ccc(C(=O)Nc2cnc3ccccc3c2)cc1 | inactive |
| COc1ccc(-c2c(C)nn3c(C(F)(F)F)cc(C)nc23)cc1 | inactive |
| C=CCNc1nc2c(c(=O)n(C)c(=O)n2C)n1CCCCCC | inactive |
| O=C(CNC(=O)c1cccc(-n2cccc2)c1)Nc1ccccc1Br | inactive |
| CC[C@@]12C(=O)N(c3ccc(OC)cc3)C(=O)N1[C@H](c1ccc(Cl)cc1)[C@@H]1C(=O)N(C3CCCCC3)C(=O)[C@@H]12 | inactive |
| Cn1c(-c2ccc(Cl)cc2)ccc(C#N)c1=O | inactive |
| O=S(=O)(NC1CC1)c1ccc(S(=O)(=O)N2CCCc3ccccc32)cc1 | inactive |
| Cc1ccc(OCCCCNC(C)c2ccccc2)c(C)c1 (centres undefined) | 1.82% [at 8 µM] (inactive) |
| CC(C)OP(=O)(Nc1cccc2ccccc12)OC(C)C | inactive |
| COc1ccccc1CN(C)C(=O)CN1CCN(C(=O)c2cccs2)CC1 | inactive |
| O=C(c1ccccc1F)N1CCN(Cc2cccc(Cl)c2)CC1 | inactive |
| O=C(CCCC(=O)N(c1ccc2c(c1)OCCO2)C(C(=O)NC1CCCCC1)c1ccc(F)cc1)Nc1ccccn1 (centres undefined) | inactive |
| Nc1ccn([C@@H]2O[C@H](C(=O)NCc3ccc4c(c3)OCO4)[C@@H](O)[C@H]2O)c(=O)n1 | inactive |
| Nc1ccn(C2OC(COC(=O)C34CC5CC(CC(C5)C3)C4)C(O)C2O)c(=O)n1 (centres undefined) | inactive |
| C[C@@]12CC(=O)NC1N(C(=O)c1cccc(C(F)(F)F)c1)C(c1ccccc1O)C2 (some centres undefined) | inactive |

| SMILES | activity change, negative = cytotoxicity |
| --- | --- |
| COc1ccc(CC(=O)Nc2cccc(S(=O)(=O)N3CCCCCC3)c2)cc1OC | inactive |
| COc1ccc(NS(=O)(=O)c2cccc(C(=O)NNC(=O)CNC(=O)c3ccc(C)cc3)c2)cc1 | inactive |
| CC1CCCC(C)N1CCCNC(=O)c1nn(C)c2c1CSc1ccccc1-2 (centres undefined) | inactive |
| Cc1cc(N2CCN(c3nc4ccccc4s3)CC2)n2ncnc2n1 | inactive |
| Cc1cccc(C)c1NC(=O)CCCSc1nnc(-c2ccc(Cl)cc2)n1-c1ccccc1 | inactive |
| O=C(NCc1ccco1)c1ccc(Cn2c(=O)c3ccccc3n(Cc3cccc(Cl)c3)c2=O)cc1 | inactive |
| Cc1cc(C(=O)N2CCC(C(=O)O)CC2)c(C(F)(F)F)o1 | inactive |
| COc1ccc(-c2cn[nH]c2N)c(OC)c1 | inactive |
| CCN(CC)S(=O)(=O)c1cccc(S(=O)(=O)c2cccc(S(=O)(=O)N(CC)CC)c2)c1 | inactive |
| CCN(C[C@H]1N[C@@](CC)(C(=O)OC)[C@H]2C(=O)N(Cc3ccccc3)C(=O)[C@@H]12)S(=O)(=O)c1ccc(C(F)(F)F)cc1 | inactive |
| O=C(Nc1ccc(Cl)cc1)Nc1cccc(C(=O)O)c1 | inactive |
| Cc1cc(Nc2cccc(C(F)(F)F)c2)cc(=O)n1-c1cccc(C(F)(F)F)c1 | inactive |
| O=C(Nc1cccc(C(F)(F)F)c1)c1ccc(Cn2cc(Br)cn2)o1 | inactive |
| CCCCS(=O)(=O)N1CCN(C(=O)C(=O)c2cccc(C(F)(F)F)c2)CC1 | inactive |
| CCN(C1CCCCC1)S(=O)(=O)c1ccc(S(=O)(=O)N(CC(=O)Nc2ccccc2)C2CC2)cc1 | inactive |
| O=C(NC1CCCCC1)C(c1ccc(Cl)cc1)N(C(=O)c1cnccn1)c1ccc2c(c1)OCO2 (centres undefined) | inactive |
| COc1ccc(N2CCn3c2nc2c3c(=O)n(CCCc3ccccc3)c(=O)n2C)c(OC)c1 | inactive |
| CCN1C(=O)[C@H]2[C@@H](c3ccc(C(F)(F)F)cc3)N[C@]3(CCCN(Cc4ccccc4)C3=O)[C@H]2C1=O | inactive |
| CCC(C(=O)c1ccccc1)N(C(=O)c1ccccc1Cl)N1C(=O)C2C3C=CC(C3)C2C1=O (centres undefined) | inactive |
| CC[C@@]1(C(=O)OC)N[C@H](CN(C)S(=O)(=O)c2ccc(-c3ccccc3)cc2)[C@@H]2C(=O)N(Cc3ccccc3)C(=O)[C@@H]21 | inactive |
| O=C(Cc1ccc(Cl)cc1Cl)Nc1ccncc1 | inactive |
| CCN(C[C@H]1N[C@@](CC)(C(=O)OC)[C@H]2C(=O)N(Cc3ccccc3)C(=O)[C@@H]12)C(=O)Nc1ccc(Cl)cc1 | inactive |
| CCN(CC)C(=O)c1ncn2c1C(=O)NC[C@@H]2C | inactive |

| SMILES | activity change, negative = cytotoxicity |
| --- | --- |
| CCc1ccc2[nH]c(=O)c(C(c3nnnn3Cc3ccc(OC)cc3)N3CCOCC3)cc2c1 (centres undefined) | inactive |
| CCc1nnc(NC(=O)[C@@H](NC(=O)c2cccc(S(=O)(=O)N(CC)CC)c2)C(C)C)s1 | inactive |
| Cc1ccc(C(=O)Nc2cccc(C(=O)O)c2)cc1 | inactive |
| COc1ccc(C2N(S(=O)(=O)c3ccc(C)cc3)CCN2S(=O)(=O)c2ccc(C)cc2)cc1 | inactive |
| Cc1ccccc1S(=O)(=O)N1C[C@H]2[C@H]3C(=O)N(C4CCCCC4)C(=O)[C@H]3CC(=O)[C@H]2[C@@H]1c1ccc(Cl)cc1 | inactive |
| O=C(NCc1cccnc1)c1c[nH]c2cc3c(cc2c1=O)OCCO3 | inactive |
| CC[C@@]1(C(=O)OC)N[C@H](CN(C)C(=O)c2ccc(C(C)(C)C)cc2)[C@@H]2C(=O)N(Cc3ccccc3)C(=O)[C@@H]21 | inactive |
| N#Cc1ccc(CSc2nnc(COc3ccccc3)n2-c2ccccc2)cc1 | inactive |
| Cc1cc(C(=O)CN2C(=O)c3ccccc3S2(=O)=O)c(C)n1C(C)C | inactive |
| O=C(Nc1ccc(S(=O)(=O)N2CCN(Cc3ccccc3)CC2)cc1)c1cnccn1 | inactive |
| O=C(Nc1nc(-c2ccc3c(c2)OCO3)cs1)c1ccncc1 | inactive |
| Cc1ccc2c(CN3CCN(S(=O)(=O)c4ccc5c(c4)OCCO5)CC3)cc(=O)oc2c1C | inactive |
| Cc1ccc(N2C(=O)CC(c3ccsc3)C3=C2CC(C)(C)CC3=O)cc1 (centres undefined) | inactive |
| CCN(CC)c1ncnc2ccc(Br)cc12 | inactive |
| O=S(=O)(Nc1nc2ccccc2nc1Nc1cccc(S(=O)(=O)N2CCCCC2)c1)c1ccccc1 | inactive |
| O=C(N/N=C/c1sc(N2CCOCC2)nc1-c1ccccc1)c1cccc(S(=O)(=O)N2CCOCC2)c1 | inactive |
| CC(=O)OC1c2ccccc2C(=O)N1c1ccccc1C (centres undefined) | inactive |
| O=C1COc2ccc(-c3csc(=Nc4ccc(OC(F)F)cc4)n3CC3CCCO3)cc2N1 (centres undefined) | inactive |
| COc1ccc(NC(=O)C2(C)CCN2Cc2ccccc2OC(F)F)cc1OC (centres undefined) | inactive |
| CC1(C(=O)NCc2cccc3ccccc23)CCN1Cc1ccc(-c2ccccc2)o1 (centres undefined) | inactive |
| CC(=O)C1=C(C)N(Cc2ccc(Cl)cc2)C(=S)NC1c1cccc(Br)c1 (centres undefined) | inactive |
| CCCC#Cc1ccc2c(c1)O[C@@H](CN(C)S(=O)(=O)c1cccc(F)c1)[C@@H](C)CN([C@H](C)CO)S2(=O)=O | inactive |
| CCCC#Cc1ccc2c(c1)O[C@@H](CN(C)S(=O)(=O)c1cccc(F)c1)[C@@H](C)CN([C@@H](C)CO)S2(=O)=O | inactive |

| SMILES | activity change, negative = cytotoxicity |
| --- | --- |
| C[C@H](CO)N1C[C@H](C)[C@H](CN(C)S(=O)(=O)c2cccs2)Oc2ccc(NC(=O)C3CCCCC3)cc2CC1=O | inactive |
| C[C@H](CO)N1C[C@H](C)[C@@H](CN(C)C(=O)NC2CCCCC2)Oc2c(cccc2N(C)C)C1=O | inactive |
| O=c1c2ccccc2nnn1CSc1nnc(COc2ccc(Cl)cc2)n1Cc1ccco1 | 5.32% [at 8 µM] (inactive) |
| CC(NC(=O)c1ccccc1NC(=O)CN1CCc2ccccc2C1)c1ccccc1 (centres undefined) | inactive |
| O=C(O)C[C@@H]1C=C[C@@H](NC(=O)Nc2ccccc2)[C@H](CO)O1 | inactive |
| C[C@@H]1CN([C@@H](C)CO)C(=O)c2cccc(NS(=O)(=O)c3cccs3)c2O[C@@H]1CN(C)Cc1ccc(C(F)(F)F)cc1 | inactive |
| O=C(O)C[C@@H]1C=C[C@H](NC(=O)Nc2ccccc2)[C@H](CO)O1 | inactive |
| C[C@H]1Cn2cnc(C(=O)N3CCN(c4ccccc4)CC3)c2C(=O)N1 | inactive |
| C=C1CCN([C@@H](Cc2ccccc2)C(=O)Nc2ccc(OC)cc2)S(=O)(=O)c2ccccc21 | inactive |
| COc1ccccc1NC(=O)N[C@@H]1CC[C@H](CC(=O)N[C@H](C)c2ccccc2)O[C@@H]1CO | inactive |
| O=C(Nc1nc(COc2ccccc2)cs1)C12CC3CC(CC(C3)C1)C2 | inactive |
| CN1CCN(c2ccccc2NC(=O)C(Cc2ccccc2)n2cccc2)CC1 (centres undefined) | inactive |
| CC(=O)c1ccc(S(=O)(=O)N2CCN(c3nc4c(C)c(C)ccc4cc3C#N)CC2)cc1 | inactive |
| OCC[C@@H]1C[C@@H](O)[C@H](O)[C@]2(OCc3ccccc32)O1 | inactive |
| COc1ccc(NC(=O)Nc2ccc3c(c2)C(=O)N([C@H](C)CO)C[C@H](C)[C@H](CN(C)Cc2ccncc2)OCCCC[C@H](C)O3)cc1 | inactive |
| COc1ccccc1S(=O)(=O)Nc1ccc2c(c1)C(=O)N(C)C[C@@H](OC)[C@@H](C)CN[C@@H](C)CO2 | inactive |
| Cc1ccc2c(c1)[C@H]1[C@H](CO2)[C@H](c2ccccc2)[C@]2(C)C(=O)N(CC3CCCO3)CC(=O)N12 (some centres undefined) | inactive |
| CCOC(=O)C(C)Oc1cccc2c(=O)n(CC(=O)NCCc3ccc(OC)c(OC)c3)ccc12 (centres undefined) | inactive |
| COc1ccc(Cl)cc1NC(=O)CN(C)C(=O)CCCc1c[nH]c2ccccc12 | inactive |
| CC(C)CN(C(=O)C(c1ccccc1)c1ccccc1)c1c(N)n(CC(C)C)c(=O)[nH]c1=O | inactive |
